# According to PubChem BioAssay AID1224917:
# Activity calls are given as the source filed them. How the calls were made is not given here.
# Molecular target: Proto-oncogene tyrosine-protein kinase Src (Homo sapiens) (UniProt P12931)
# Test: ABL/SRC IC50 fold difference, recombinant kinases – biochemical, recombinant kinase panel, profiling panel (AID 1224917)
# Conditions: 33P substrate incorporation, hits give high values
# Proto-oncogene tyrosine-protein kinase Src (Homo sapiens), sequence (P12931 whole entry, looked up): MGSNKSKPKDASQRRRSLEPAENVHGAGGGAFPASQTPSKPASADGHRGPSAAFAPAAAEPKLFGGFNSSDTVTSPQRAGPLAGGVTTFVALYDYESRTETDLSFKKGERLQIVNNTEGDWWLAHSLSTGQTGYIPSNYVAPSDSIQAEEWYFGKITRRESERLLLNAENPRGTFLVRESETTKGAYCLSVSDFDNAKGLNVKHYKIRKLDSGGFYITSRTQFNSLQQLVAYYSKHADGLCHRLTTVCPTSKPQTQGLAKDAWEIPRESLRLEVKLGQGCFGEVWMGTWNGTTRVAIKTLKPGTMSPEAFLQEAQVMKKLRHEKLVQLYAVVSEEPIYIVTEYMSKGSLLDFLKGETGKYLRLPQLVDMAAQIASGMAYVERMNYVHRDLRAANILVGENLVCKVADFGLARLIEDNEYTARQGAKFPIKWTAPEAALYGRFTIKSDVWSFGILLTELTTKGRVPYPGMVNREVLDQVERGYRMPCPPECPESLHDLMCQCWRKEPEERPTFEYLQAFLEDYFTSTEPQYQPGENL
smiles,measurement,value
COc1cc(-c2nn(CCN3CCC(N(C)C)CC3)c3ncnc(N)c23)ccc1NC(=O)OC(C)(C)C,selectivity fold (ABL/SRC IC50),> 950 (active)
